From PubChem BioAssay (NCI) come the findings set out here.

The panel holds about 83,000 compounds, 20% with a hit somewhere; the sample as a whole holds those more often.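 Note: values are percent growth. 100 is the growth of untreated cells, values between 100 and 0 indicate rising inhibition; between -100 and 0 indicates cell death.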 A number with no mark means an inactive call. Activity calls are given as the source filed them. The calls were made as follows: active = growth percent below 10; inactive = the rest.

Test systems include MOLT-4 leukemia; SR leukemia; OVCAR-8 ovarian; OVCAR-5 ovarian; OVCAR-4 ovarian; SK-OV-3 ovarian; IGROV1 ovarian; OVCAR-3 ovarian; HS 578T breast; NCI/ADR-RES ovarian; T-47D breast; BT-549 breast; MDA-MB-435 melanoma; SW-620 colon; HCT-116 colon; HCC-2998 colon; KM12 colon; MCF7 breast; RPMI-8226 leukemia.
Common to all, as to test: NCI-60 one-dose screen, 48 h (100 = growth as untreated, 0 = no growth, -100 = all killed)
Common to all, as to settings: 10 µM unless noted

`C=CCOC(=O)C(Br)CC` (stereo not given): the growth is 102% with MOLT-4 leukemia; 100% in the assay with SR leukemia; 106% in the assay with OVCAR-8 ovarian; 113% in the assay with OVCAR-5 ovarian; 108% in the assay on OVCAR-4 ovarian; 105% with SK-OV-3 ovarian. Besides, the growth in the assay on IGROV1 ovarian is 115%; in the assay with OVCAR-3 ovarian, 105%; in the assay with HS 578T breast, 104%; in the assay with NCI/ADR-RES ovarian it was 107%; in the assay with T-47D breast, 95.8%; in the assay with BT-549 breast it was 111%. The growth in the assay with MDA-MB-435 melanoma was 109%; in the assay with SW-620 colon it was 104%; in the assay with HCT-116 colon, 104%; in the assay with HCC-2998 colon, 101%; with KM12 colon, 112%.
With `Cc1cc(N(CCCl)CCCl)ccc1C=Nc1ccc(-c2csc(-c3ccccc3)n2)cc1`, the growth with MOLT-4 leukemia was 22.5%; with SR leukemia it was 31.4%; in the assay on OVCAR-8 ovarian it was 91.3%; in the assay on OVCAR-5 ovarian, 120%; in the assay with OVCAR-4 ovarian it was 89.6%; in the assay on SK-OV-3 ovarian, 71.6%. The growth is 93.2% in the assay with IGROV1 ovarian; 89.7% in the assay with OVCAR-3 ovarian; 107% in the assay on HS 578T breast; 82.4% in the assay with NCI/ADR-RES ovarian; 57.8% with T-47D breast; 67.2% in the assay on BT-549 breast. Moreover, the growth with MDA-MB-435 melanoma is 95.2%; with SW-620 colon, 83.1%; in the assay on MCF7 breast, 48%; with HCT-116 colon it was 89.8%; with KM12 colon, 89.5%.
In the case of `CCN1C(=O)CC(=O)N(CC)C1=S`, the growth is 109% with MOLT-4 leukemia; 101% in the assay with SR leukemia; 109% with OVCAR-8 ovarian; 85.7% with OVCAR-5 ovarian; 89.9% in the assay on OVCAR-4 ovarian; 99.7% in the assay on SK-OV-3 ovarian. The growth in the assay on IGROV1 ovarian was 98.5%; in the assay on OVCAR-3 ovarian, 112%; with HS 578T breast, 102%; with NCI/ADR-RES ovarian, 73.9%; in the assay with T-47D breast, 98.1%; in the assay with BT-549 breast it was 94.5%. Also, the growth was 105% in the assay with MDA-MB-435 melanoma; 108% with SW-620 colon; 100% in the assay with MCF7 breast; 93.8% in the assay on HCT-116 colon; 106% in the assay with KM12 colon.
Turning to `N#CC(N)c1ccccc1` (stereo not given), the growth was 108% in the assay on MOLT-4 leukemia; 101% in the assay with SR leukemia; 106% in the assay with OVCAR-8 ovarian; 101% in the assay on OVCAR-5 ovarian; 110% in the assay on OVCAR-4 ovarian; 115% with SK-OV-3 ovarian. Besides, the growth was 115% in the assay with IGROV1 ovarian; 106% in the assay with OVCAR-3 ovarian; 98.5% in the assay with HS 578T breast; 108% with NCI/ADR-RES ovarian; 114% in the assay on T-47D breast; 96.3% in the assay with BT-549 breast. The growth in the assay on MDA-MB-435 melanoma is 98.3%; in the assay on SW-620 colon, 103%; in the assay on MCF7 breast, 111%; in the assay with HCT-116 colon it was 96.4%; in the assay with HCC-2998 colon, 113%; in the assay on KM12 colon it was 103%.
Turning to `CCC1(NC(=O)c2cc(F)c(F)c(F)c2F)C(=O)NC(=O)N(C(C)C)C1=O` (stereo not given), the growth in the assay on MOLT-4 leukemia was 55%; in the assay on SR leukemia it was -18.6% (active); with OVCAR-8 ovarian, 79.4%; in the assay with OVCAR-5 ovarian, 109%; with OVCAR-4 ovarian, 84.6%; with SK-OV-3 ovarian, 150%. Further, the growth in the assay with IGROV1 ovarian is -56.8% (active); in the assay with OVCAR-3 ovarian, 138%; in the assay with HS 578T breast, 28.3%; with NCI/ADR-RES ovarian, 105%; in the assay on T-47D breast, 214%; with BT-549 breast it was 72.9%. The growth with MDA-MB-435 melanoma is 59.8%; in the assay with SW-620 colon, 62.7%; with MCF7 breast it was 96.4%; in the assay on HCT-116 colon it was 99%; in the assay with HCC-2998 colon it was -55.8% (active); with KM12 colon, 139%.
With `CC/C(Cc1ccccc1)=C(\c1ccc(OCCN2CCCC2)cc1)c1ccc(OC(=O)NCc2ccccc2)cc1`, the growth in the assay with MOLT-4 leukemia is 11.7%; in the assay with SR leukemia, -28.2% (active); with OVCAR-8 ovarian it was 62.2%; in the assay with OVCAR-5 ovarian, 75.9%; with OVCAR-4 ovarian it was 59.9%; in the assay with SK-OV-3 ovarian, 91.9%. The growth with IGROV1 ovarian was 40%; with OVCAR-3 ovarian, 78.4%; in the assay with HS 578T breast it was 69.5%; with NCI/ADR-RES ovarian, 88.1%; in the assay on T-47D breast it was 21.2%; with BT-549 breast it was 77.9%. Further, the growth in the assay on MDA-MB-435 melanoma was 53.6%; with SW-620 colon, -44.1% (active); with MCF7 breast, -11.1% (active); in the assay with HCT-116 colon, -34.2% (active); in the assay with HCC-2998 colon, 83.1%; in the assay with KM12 colon, 45.7%.
For `O=NN(c1ccccc1)c1ccccc1`, the growth was 114% in the assay with MOLT-4 leukemia; 99.5% with SR leukemia; 107% with RPMI-8226 leukemia; 102% with OVCAR-8 ovarian; 110% in the assay on OVCAR-4 ovarian; 105% in the assay with SK-OV-3 ovarian. Also, the growth with OVCAR-3 ovarian was 102%; in the assay with HS 578T breast, 107%; in the assay on NCI/ADR-RES ovarian it was 100%; in the assay on T-47D breast it was 107%; with BT-549 breast it was 122%; in the assay on MDA-MB-435 melanoma, 105%. The growth was 102% in the assay on SW-620 colon; 99.8% in the assay on MCF7 breast; 95.4% in the assay with HCT-116 colon; 101% in the assay on HCC-2998 colon; 102% with KM12 colon.
Turning to `C[C@]12CC[C@H]3[C@@H](C[C@@H]4SC(Nc5ccccc5)=N[C@@]45C/C(=N/O)CC[C@]35C)[C@@H]1CCC2=O`, the growth in the assay with MOLT-4 leukemia is 20.2%; in the assay on SR leukemia it was 2.15% (active); with OVCAR-8 ovarian, 46.7%; in the assay with OVCAR-5 ovarian it was 99.7%; in the assay with OVCAR-4 ovarian, 88%; in the assay on SK-OV-3 ovarian it was 105%. Further, the growth is 88.4% in the assay with IGROV1 ovarian; 42.9% in the assay with OVCAR-3 ovarian; 65.2% with HS 578T breast; 86.2% in the assay on NCI/ADR-RES ovarian; 64.4% with T-47D breast; 35.6% with BT-549 breast. Besides, the growth in the assay with MDA-MB-435 melanoma was 51.6%; in the assay on SW-620 colon it was 34.8%; in the assay on MCF7 breast it was 28.4%; in the assay with HCT-116 colon it was 9.01% (active); in the assay on HCC-2998 colon, 102%; in the assay on KM12 colon it was 67.8%.
